Results from PubChem BioAssay AID488932 (Broad Institute, 2010).
Results with a measured potency or affinity are listed apart. Active and inactive are the calls of the source.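 Rule for the calls: active = growth signal falls, with fitted half-maximal dose at most ten times the top valid dose; inconclusive = flat curve with a partial drop, or a poorly fitting curve; inactive = the rest, including compounds that raise signal.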

Test: single-agent toxicity toward C. albicans – CaCi-2 strain, no fluconazole, dry powder, set 4, counter-screen for reversing antifungal drug resistance, dose response (AID 488932)
Settings: C. albicans CaCi-2 (fluconazole-resistant clinical isolate) growth, Alamar Blue, 48 h; series mostly up to 26 µM

Which outcome does the source give for `Cc1cccc(N2CCN(C(=O)c3ccc(Cl)cc3)CC2)n1` here?
The outcome was “inactive”.

For `O=C(c1ccccc1)N1CCN(c2ccnc3cc(Cl)ccc23)CC1`, which outcome is on record?
Its outcome is “inactive”.

With `O=C(c1ccc(Cl)cc1)N1CCN(c2ccncc2)CC1` as the molecule, how does the outcome read?
Its outcome is “inactive”.

With `O=C(c1ccc(Cl)cc1)N1CCN(c2nc3ccccc3o2)CC1` as the molecule, how does the outcome read?
Its outcome is “inactive”.

Which outcome does the source give for `COc1ccc2c(N3CCN(C(=O)c4ccc(Cl)cc4)CC3)ccnc2c1` here?
Its outcome is “inactive”.

With `O=C(c1ccc(Cl)cc1)N1CCN(c2ccnc3cc(Cl)ccc23)CC1` as the molecule, how does the outcome read?
Its outcome is “inactive”.

With `Cc1cc(N2CCN(C(=O)c3ccc(Cl)cc3)CC2)c2ccc(F)cc2n1` as the molecule, how does the outcome read?
Its outcome is “inactive”.

For `O=C(c1ccc(Cl)cc1)N1CCCN(c2ccnc3cc(Cl)ccc23)CC1`, which outcome is on record?
Its outcome is “inactive”.

With `O=C(Nc1ccc(Cl)cc1)N1CCN(c2ccnc3cc(Cl)ccc23)CC1` as the molecule, how does the outcome read?
Its outcome is “inactive”.

With `O=C(c1ccc(Cl)cc1)N1CCN(c2ccccn2)CC1` as the molecule, how does the outcome read?
The outcome was “inactive”.

For `COc1cccnc1N1CCN(C(=O)c2ccc(Cl)cc2)CC1`, which outcome is on record?
The outcome was “inactive”.

With `COc1cccc2c(N3CCN(C(=O)c4ccc(Cl)cc4)CC3)cc(C)nc12` as the molecule, how does the outcome read?
The outcome was “inactive”.

Which outcome does the source give for `O=C(C1CCC1)N1CCN(c2ccnc3cc(Cl)ccc23)CC1` here?
Its outcome is “inactive”.

For `O=C(c1ccc(Cl)cc1)N1CCN(c2cccc(C(F)(F)F)n2)CC1`, which outcome is on record?
Its outcome is “inactive”.

Which outcome does the source give for `O=C(c1ccc(Cl)cc1)N1CCN(c2ccc(Cl)cc2)CC1` here?
The outcome was “inactive”.

With `O=C(c1ccc(F)cc1)N1CCN(c2ccnc3cc(Cl)ccc23)CC1` as the molecule, how does the outcome read?
The outcome was “inactive”.

With `O=C(c1cccc(Cl)c1)N1CCN(c2ccnc3cc(Cl)ccc23)CC1` as the molecule, how does the outcome read?
Its outcome is “inactive”.

Which outcome does the source give for `O=C(c1ccc(Cl)nc1)N1CCN(c2ccnc3cc(Cl)ccc23)CC1` here?
Its outcome is “inactive”.

For `O=C(c1ccc(Cl)cc1)N1CCN(c2nc3ccccc3s2)CC1`, which outcome is on record?
Its outcome is “inactive”.

For `CC(C)CC(=O)N1CCN(c2ccnc3cc(Cl)ccc23)CC1`, which outcome is on record?
Its outcome is “inactive”.

With `O=C(C1CC1)N1CCN(c2ccnc3cc(Cl)ccc23)CC1` as the molecule, how does the outcome read?
The outcome was “inactive”.

Which outcome does the source give for `COc1ccc(C(=O)N2CCN(c3ccnc4cc(Cl)ccc34)CC2)cc1` here?
The outcome was “inactive”.
